Pol kappa inh – DNA polymerase kappa (human) inhibition; Q9UBT6; 400,000 tested, 0.53% active; Potency, µM (doses to about 107 µM), without a hit: at the highest dose activity, negative = inhibition, most hits filed as inhibitors; purified Pol kappa, fluorescent DNA synthesis assay, 10 min; note: % is set by controls: 0 for no effect and ±100 for the full control effect
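Activity was followed as the change in fluorescence between reads at 0 and 10 min after starting the reaction with 50 nM substrate. Beforehand, 10 nM polymerase had been preincubated with compound for 15 min at room temperature.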
WRN inhibitor – blocks human WRN helicase | Q14191 | WRN helicase unwinding, fluorescent forked duplex, kinetic | Potency, µM (doses to about 114 µM), for the others: at the top dose activity change, negative = inhibition, hits mostly inhibitors | 360,000 tested, 0.46% active | AID 651768; note: % is set by controls: 0 for no effect and ±100 for the full control effect; nearly all actives have a fitted effect of over 55% in size
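WRN at 20 nM final was preincubated with compound for 15 min at room temperature; reaction started with 100 nM forked duplex oligonucleotide carrying fluorophore and quencher plus 2 mM ATP (final). Unwinding followed kinetically by red fluorescence (ex 525/em 598 nm).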
Pol eta inh – inhibitors of human DNA polymerase eta. recombinant Pol eta, fluorescent DNA replication assay. Potency, µM (highest dose often 114 µM), inactives show at the highest dose activity change, negative = inhibition, hits mostly inhibitors. 390,000 tested, 1.2% active. AID 588591; note: % is set by controls: 0 for no effect and ±100 for the full control effect
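Pol eta (10 nM) was preincubated with compounds for 15 min at room temperature, after which fluorescent replication substrate (50 nM final) was added to start the reaction. Fluorescence was read kinetically at 0 and 10 min.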
FEN1 inh – blocks human flap endonuclease 1. Recombinant FEN1 flap cleavage, fluorescence, 15 min. 390,000 tested, 0.35% active. P39748. Potency, µM (titrated, usually from 114 µM), for the others: top-dose activity change, negative = inhibition, actives largely listed as inhibitors; note: % is set by controls: 0 for no effect and ±100 for the full control effect; nearly all actives have a fitted effect of over 65% in size
Target sequence (P39748 whole entry, looked up): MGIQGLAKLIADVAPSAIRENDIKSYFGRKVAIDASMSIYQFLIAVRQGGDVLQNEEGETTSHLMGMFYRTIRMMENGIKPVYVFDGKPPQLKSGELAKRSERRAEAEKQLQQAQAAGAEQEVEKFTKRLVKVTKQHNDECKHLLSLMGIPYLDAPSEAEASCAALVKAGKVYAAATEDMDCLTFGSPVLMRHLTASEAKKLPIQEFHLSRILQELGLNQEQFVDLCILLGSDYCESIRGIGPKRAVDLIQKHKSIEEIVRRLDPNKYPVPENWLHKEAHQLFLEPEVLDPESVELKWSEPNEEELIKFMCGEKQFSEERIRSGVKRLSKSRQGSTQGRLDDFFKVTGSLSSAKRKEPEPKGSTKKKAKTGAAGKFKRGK
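Enzyme 10 nM, 15 min RT preincubation with compound; start with substrate 50 nM final; reads at 0 and 15 min; qHTS titration, four-parameter Hill fit.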
Pol iota inh – blocks human DNA polymerase iota activity; 390,000 tested, 1% active; Pol iota fluorescent replication assay, 10 min; Potency, µM (highest dose often 115 µM), for inactives: at the highest dose activity, negative = inhibition, usual class: inhibitors; Q9UNA4; AID 588590
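Pol iota at 10 nM preincubated 15 min with compounds at room temperature; reaction started with fluorescent substrate, 50 nM final. Fluorescence read kinetically at 0 and 10 min; buffer-only wells as negative control.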
POLB inh – inhibitors of human DNA polymerase beta. P06746. Pol beta primer extension/strand displacement, fluorescence kinetic. Potency, µM (doses to about 114 µM), without a hit: top-dose activity change, negative = inhibition, hits mostly inhibitors. 340,000 tested, 1.3% active; note: % is set by controls: 0 for no effect and ±100 for the full control effect
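Pol beta (10 nM) was preincubated with compound for 15 min at room temperature. The reaction was then started with 50 nM substrate and read immediately and after a further 10 min at room temperature.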
Starred values were filed as active, the others as inactive; ? = inconclusive; . = not tested or not shown; ! = repeats disagree; [ ] = another dose, or the depositor's remark. Shown are actives, neighbours in structure and some others; about 2.4% of the full set was active somewhere. Calls come from the whole dose curve; as a rule, active = well fitted curve in the direction sought with a large enough effect; inconclusive = small, poorly fitted or top-dose-only effect, or another doubt; inactive = no such curve, though single readings can be large; an effect the other way counts as inactive or inconclusive. Potency is the fitted concentration of half-maximal effect.

SMILES | Pol kappa inh | WRN inhibitor | Pol eta inh | FEN1 inh | Pol iota inh | POLB inh
CCCN1C(=O)c2ccccc2NC1c1ccc(OC)c(COc2cccc(C)c2C)c1 (stereo not given) | -25.2% | . | . | -22.0% | -14.9% | .
O=[N+]([O-])c1ccc(N=Nc2c(O)[nH]c3ccc(F)cc23)cc1 | -2.5% | -7.7% | ? | -15.7% | 28.2% | 50.1µM*
CC(/C=N/NC(=O)c1nnn(-c2nonc2N)c1CN(C)C)=C\c1ccco1 | 79.4µM* | -7.9%[11.6 µM] | -6.8% | -1.6% | 20µM* | -0.2%
COc1ccc2nc(NC(=O)c3nc(S(=O)(=O)Cc4ccccc4F)ncc3Cl)sc2c1 | ? | . | ? | 5.4% | ? | 5.62µM*
COc1cccc(CNS(=O)(=O)c2ccc(S(=O)(=O)N3CCCC3)cc2)c1 | 4.3% | -5.2% | -3.8% | -1.8% | 26.8% | 20µM*
Cc1c(C(=O)Nc2ccc(F)cc2)oc2ccc(S(=O)(=O)N3CCCCCC3)cc12 | -9.2%[60.1 µM] | . | -7.2% | -1.4% | ? | 1.5%
COc1cc2c(cc1OC)C1O[C@](CCCCN3C(=O)c4ccccc4C3=O)(C2)Oc2c1c(=O)oc1ccccc21 | . | . | . | . | . | -22.3%[22.9 µM]
COc1c(N2CCNC(C)C2)c(F)cc2c(=O)c(C(=O)O)cn(C3CC3)c12 (stereo not given) | -15.8% | . | . | ? | -19.6% | .
N#Cc1cccc(NC(=O)N2CC[C@@]3(CCCN(C(=O)c4ccco4)C3)C2)c1 | -3.7%[60.1 µM] | . | . | . | . | .
O=C(Cc1ccccc1)Nc1ccc(NC(=O)c2ccccc2)nc1 | -4.9% | -1.5% | 5.8% | 4.0% | 76.2% | 63.1µM*
CCc1ccc(NC(=O)CCc2nc3sc4c(c3c(=O)[nH]2)CCCC4)cc1 | ? | -3.8%[11.6 µM] | 44.7µM* | -0.2% | ? | .
CCCS(=O)(=O)c1c(S(=O)(=O)CCC)c2cc(C(C)(C)C)ccn2c1C(=O)c1ccccc1 | -15.6% | . | 89.1µM* | -1.7% | 32.0% | 2.5%
O=C1CC(NS(=O)(=O)c2ccc([N+](=O)[O-])cc2)CN1c1ccc2c(c1)OCCO2 (stereo not given) | -8.3% | -1.6% | 2.0% | -4.8% | 17.0% | .
CCn1c(C)nc2cc(C(=O)N/N=C/c3ccc(N4CCOCC4)cc3)ccc21 | -16.6% | -5.3% | -18.0% | -2.3% | ? | 22.4µM*
CC(N)CCCP(=O)(O)O (stereo not given) | 1.0%[19.4 µM] | . | . | . | . | .
CC(=O)c1cccc(-n2c(CCC(=O)O)ccc2-c2ccccc2)c1 | -5.1% | 4.5% | -17.7% | 9.6% | ? | ?
CCc1ccc2occ(CC(=O)Nc3ccc(OC)c(Cl)c3)c2c1 | -21.5% | . | . | -9.4% | 5.2% | -16.7%
O=c1cc(CSc2nnnn2-c2ccccc2)[nH]c2[nH]n(-c3ccccc3)c(=O)c12 | 39.8µM* | -12.9%[57.1 µM] | 13.4% | -3.9% | ? | -7.7%
COc1ccc2c(c1)c1c(c(=O)n(-c3ccccc3C)c(=O)n1CC(=O)NCc1ccc(C)cc1)n2C | -7.3% | . | 10.6% | -7.6% | -25.7% | 3.1%
O=C(CCCN1C(=O)c2ccccc2C1=O)Nc1sc2c(c1C(=O)NCc1ccco1)CCC2 | -13.0% | -2.7% | -2.8% | -8.4% | ? | 20µM*
COc1ccc(Cn2c(N)c(C#N)c3nc4ccccc4nc32)cc1OC | -15.8% | -15.4% | 6.6% | -1.2% | 25.1µM* | 34.0%
Cc1cc2nc(C)n(CCCNC(=O)Nc3cccc4ccccc34)c2cc1C | -23.2% | -16.7% | -3.0% | -12.1% | ? | 39.8µM*
CCCCCCCCCCCCC/C=C/[C@@H](O)[C@H](CO)NC(C)=O | 5.6%[19.4 µM] | . | . | . | . | .
Cc1cc(=O)[nH]c2nnc(SCC(N)=O)n12 | -7.6%[60.1 µM] | . | -4.6% | -3.2% | 16.5% | -16.3%
CC(C)C[C@@H](NC(=O)[C@H](Cc1ccccc1)NC(=O)c1cnccn1)B(O)O | 4.7%[19.4 µM] | . | . | . | . | .
SMILES | Pol kappa inh | WRN inhibitor | Pol eta inh | FEN1 inh | Pol iota inh | POLB inh
O=C(O)c1ccccc1NC(c1ccccc1)c1ccc2cccnc2c1O (stereo not given) | -9.9% | 14.1µM* | ? | -11.0% | 4.3% | .
CCCCC/C=C\C/C=C\C/C=C\CCCCCCC(=O)O | -2.5%[19.4 µM] | . | . | . | . | .
Cc1cc(C)cc(-c2nnc(SCC(=O)c3ccc4c(c3)OCCO4)o2)c1 | -7.5% | -2.4% | -10.1% | -2.2% | 7.6% | 1.4%
O=C(C#Cc1ccccc1)c1cccc([N+](=O)[O-])c1 | 0.8% | 17.8µM* | -16.4% | 3.8% | ? | -18.7%
CCOc1ccc(Nc2cc(C)c3ccccc3n2)cc1 | -4.7% | -6.9%[57.1 µM] | -6.3% | 2.1% | -2.3% | -9.5%
Cc1ccnc(NS(=O)(=O)c2ccc(N3C(=O)c4c(Cl)c(Cl)c(Cl)c(Cl)c4C3=O)cc2)n1 | -12.2% | -5.5%[11.6 µM] | 79.4µM* | 3.8% | 91.5% | 0.8%
CCC1=C[C@@H]2CN(C1)Cc1c([nH]c3ccccc13)[C@@](C(=O)OC)(c1cc3c(cc1OC)N(C)[C@@H]1[C@@](O)(C(=O)OC)[C@H](OC(C)=O)[C@]4(CC)C=CCN5CC[C@]31[C@@H]54)C2 | 4.2%[19.4 µM] | . | . | . | . | .
O=C(O)CC/C(=N/NC(=O)c1cn(-c2ccccc2)nc1-c1ccccc1)C(=O)O | -2.9% | -4.2%[57.1 µM] | -9.6% | 4.7% | 25.1µM* | 0.9%
COc1cc(C(c2c(C)[nH][nH]c2=O)c2c(C)[nH][nH]c2=O)ccc1OC(=O)c1cccc([N+](=O)[O-])c1 | -17.1% | -9.3% | -7.2% | 1.0% | 10µM* | 10.1%
COc1ccc(/C=C/C(=O)c2ccc([N+](=O)[O-])o2)cc1OC | 5.2% | -21.8% | ? | ? | 8.91µM* | .
O=C(O)c1ccc(-n2c(O)c(C=C3N=c4ccccc4=N3)sc2=S)cc1 | ? | -6.1%[11.6 µM] | -23.0% | -0.5% | 2.24µM* | 12.0%
COc1ccccc1C1NC(c2ccc3c(c2)OCO3)=CC(c2cc(Br)ccc2O)N1 (stereo not given) | -5.2% | . | . | -1.4% | ? | .
COc1ccc(-c2noc(CSc3nnc(-c4ccc(Cl)cc4)n3C)n2)cc1OC | 11.2% | . | -18.5% | 4.6% | 26.1% | 24.1%
CCn1c(SCC(=O)c2ccc(O)c(O)c2)nnc1-c1ccccc1 | ? | -31.3% | ? | 4.0% | ? | ?
O=C(N/N=C/c1cccnc1)c1ccccc1OCc1ccc(Cl)cc1 | . | . | . | . | . | 2.5%
CN(Cc1ccsc1)C(=O)Cn1cc(Br)ccc1=O | -16.9% | -7.5% | -2.5% | -0.3% | 22.4µM* | 16.0%
CCc1ccccc1NC(=O)c1nnn(Cc2ccc(Cl)cc2)c1N | 1.8% | . | -3.7% | -4.4% | 7.9% | 43.5%
O=C(N/N=C1\C(=O)c2cccc3cccc1c23)c1ccc(O)cc1 | -8.9% | -19.7% | ? | -17.8% | 182.7% | 5.62µM*
COCCNC(=O)c1nn(-c2ccc(Cl)cc2)nc1CO | 6.0% | . | 7.6% | 6.0% | 22.4% | 52.9%
Cc1ccc(Cn2c(C(C)Nc3nc(-c4ccc(C)cc4)cs3)nc3cc(Cl)c(Cl)cc32)cc1 (stereo not given) | -13.1% | ? | -28.5% | -28.6% | -15.4% | 31.6µM*

Screens deposited in PubChem BioAssay by National Center for Advancing Translational Sciences (NCATS).
